Measured values taken from PubChem BioAssay (EPA / NIEHS).
Records with an inconclusive call do not appear. Activity calls are given as the source filed them. Rule for the calls, unless noted: active = hit-call score of the fitted dose curve at least 0.9, where 1 is the maximum; inactive = score below 0.9.

Assays:
[1] = biological target: Cellular tumor antigen p53 (Homo sapiens) (UniProt P04637); experiment: TOX21_p53_BLA_p2_ratio: Tox21 HCT-116 p53 Agonism Beta-lactamase Assay, Ratio, Phase 2 (AID 2283592; active = hit-call score of the fitted dose curve at least 0.9, where 1 is the maximum)
Procedure, shortened: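 Gain-of-signal p53 agonism was scored from the beta-lactamase FRET ratio (460/530 nm, 405 nm excitation) in HCT116 cells treated 16 h at 37C, 5% CO2, with DMSO serving as negative control and baseline.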

[2] = TOX21_p53_BLA_p3_viability: Viability Assessment in the Tox21 HCT-116 p53 Agonism Beta-lactamase Assay, Phase 3 (AID 2283593; active = hit-call score of the fitted dose curve at least 0.9, where 1 is the maximum;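 note: cells exposed to compound for 16 h before reading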)
Procedure, shortened: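 HCT116 cells, 4000/well, dosed 5 h after plating by pin transfer (217-fold dilution from DMSO stock) and incubated 16 h at 37C, 5% CO2. Viability read as ATP luminescence with CellTiter-Glo after 30 min at room temperature.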

[3] = biological target: Cellular tumor antigen p53 (Homo sapiens) (UniProt P04637); experiment: TOX21_p53_BLA_p3_ratio: Tox21 HCT-116 p53 Agonism Beta-lactamase Assay, Ratio, Phase 3 (AID 2283596; active = hit-call score of the fitted dose curve at least 0.9, where 1 is the maximum)
Procedure, shortened: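 HCT116 p53-bla cells (4000/well) given compound in DMSO (217-fold dilution) after 5 h, incubated 16 h at 37C. CCF4-AM substrate 2 h at room temperature; 460/530 nm emission ratio, gain fitted against DMSO.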

[4] = TOX21_p53_BLA_p4_viability: Viability Assessment in the Tox21 HCT-116 p53 Agonism Beta-lactamase Assay, Phase 4 (AID 2283597; active = hit-call score of the fitted dose curve at least 0.9, where 1 is the maximum;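 note: hits lower the luminescence signal meaning cytotoxicity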)
Procedure, shortened: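 Following a 16 h exposure at 37C, the treated HCT116 wells were first read for the FRET ratio. They were then lysed with CellTiter-Glo, and ATP luminescence was recorded after 30 min at room temperature.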

[5] = biological target: Cellular tumor antigen p53 (Homo sapiens) (UniProt P04637); experiment: TOX21_p53_BLA_p5_ratio: Tox21 HCT-116 p53 Agonism Beta-lactamase Assay, Ratio, Phase 5 (AID 2283599; active = hit-call score of the fitted dose curve at least 0.9, where 1 is the maximum)
Procedure, shortened: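 HCT-116 p53-bla cells (4000/well) plated 5 h, dosed with compound (217-fold DMSO dilution) for 16 h at 37 C; CCF4-AM substrate 2 h at room temperature. Activity is the 460/530 nm emission ratio (405 nm excitation), fitted in gain-of-signal direction versus DMSO.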

[6] = TOX21_p53_BLA_p5_viability: Viability Assessment in the Tox21 HCT-116 p53 Agonism Beta-lactamase Assay, Phase 5 (AID 2283600; active = hit-call score of the fitted dose curve at least 0.9, where 1 is the maximum)
Procedure, shortened: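 After the 460/530 nm beta-lactamase measurement, the wells received an ATP-detection luciferase reagent; signal was read 30 min later at RT. Compound treatment lasted 16 h on cells pre-incubated 5 h post-seeding.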

[7] = biological target: Cellular tumor antigen p53 (Homo sapiens) (UniProt P04637); experiment: TOX21_p53_BLA_p4_ratio: Tox21 HCT-116 p53 Agonism Beta-lactamase Assay, Ratio, Phase 4 (AID 2283601; active = hit-call score of the fitted dose curve at least 0.9, where 1 is the maximum)
Procedure, shortened: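 HCT-116 p53 beta-lactamase reporter cells (4000/well) preincubated 5 h, then compound (217-fold dilution of DMSO stock) for 16 h at 37C. CCF4-AM substrate added 2 h at room temperature; 460/530 nm emission ratio fitted upward versus DMSO.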

[8] = CCTE_Shafer_MEA_acute_spike_number: CCTE's Neural Acute Assay for Total Number of Spikes, Shafer Lab (AID 2284008)
Procedure, shortened: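 Total spike count from 40 min recordings before and during compound exposure (0.03-40 uM), given as per-well percent change. Cortical cultures from rat, DIV 13 or 15, 37 C; adaptive detection threshold 8x rms noise.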

[9] = CCTE_Shafer_MEA_acute_firing_rate_mean: CCTE's Neural Acute Assay for Mean Firing Rate, Shafer Lab (AID 2284009);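 note: analyzed for loss of signal so actives lower firing rate relative to DMSO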
Procedure, shortened: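 Rat primary cortical neurons on 48-well MEA plates, dosed at 0.03-40 uM on DIV 13 or 15; 40 min spontaneous activity recorded at 37 C before and after compound. Spike rate per electrode averaged per well, expressed as percent change from baseline.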

[10] = CCTE_Shafer_MEA_acute_burst_number: CCTE's Neural Acute Assay for Single-Electrode Bursts, Shafer Lab (AID 2284013)
Procedure, shortened: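 Primary rat cortical neurons on 16-electrode MEA wells, treated on DIV 13 or 15 with compound at 0.03-40 uM. Single-electrode burst count from 40-min recordings at 37 C before and after exposure; percent change from baseline per well, DMSO negative control.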

[11] = CCTE_Shafer_MEA_acute_burst_duration_mean: CCTE's Neural Acute Assay for Mean Burst Duration, Shafer Lab (AID 2284014);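 note: hits are decreases in mean burst duration relative to DMSO controls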
Procedure, shortened: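 Rat primary cortical neurons on 48-well MEA, treated at DIV 13 or 15 with 0.03-40 uM in at least 3 wells. Value is percent change in mean burst duration, comparing 40 min recordings at 37 C before and during exposure.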

[12] = CCTE_Shafer_MEA_acute_per_burst_spike_number_mean: CCTE's Neural Acute Assay for Average Number of Spikes Per Burst, Shafer Lab (AID 2284015);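 note: hits are decreases in mean spikes per burst versus baseline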
Procedure, shortened: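 Primary rat cortical neurons on 48-well MEA plates, treated on DIV 13 or 15 at 0.03-40 uM. Spontaneous activity recorded 40 min before and 40 min after compound at 37 C; percent change in mean spikes per single-electrode burst per well, fitted in the loss direction versus DMSO.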

[13] = CCTE_Shafer_MEA_acute_interburst_interval_mean: CCTE's Neural Acute Assay for Mean Interburst Interval, Shafer Lab (AID 2284016);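 note: percent change of mean interburst interval versus each well's own pre-dose baseline; curves fitted for decrease in interburst interval relative to DMSO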
Procedure, shortened: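 Primary rat cortical neurons on 16-electrode MEA wells were recorded 40 min at baseline on DIV 13 or 15, then 40 min after compound (0.03-40 uM), at 37 C. Value is percent change in mean interburst interval per well, DMSO as negative control.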

[14] = CCTE_Shafer_MEA_acute_burst_percentage_mean: CCTE's Neural Acute Assay for Percentage of Spikes in a Burst, Shafer Lab (AID 2284017);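 note: curve fitted for loss of signal so potency reflects decreased burst percentage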
Procedure, shortened: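 Primary rat cortical neurons on 16-electrode MEA wells; 40 min baseline recorded at DIV 13 or 15, then 40 min after compound (0.03-40 uM) at 37 C. Well-mean fraction of spikes in single-electrode bursts; percent change from baseline, DMSO as negative control.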

[15] = CCTE_Shafer_MEA_acute_burst_percentage_std: CCTE's Neural Acute Assay for Standard Deviation of Burst Percentage, Shafer Lab (AID 2284018);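 note: fitted in the negative direction so actives lower burst percentage SD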
Procedure, shortened: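 Rat primary cortical neurons on 48-well MEAs, DIV 13 or 15, 37 C. 40-min baseline then 40-min recording with compound (0.03-40 uM); well-level SD of per-electrode burst spike percentage, expressed as percent change from baseline.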

[16] = CCTE_Shafer_MEA_acute_per_network_burst_spike_number_mean: CCTE's Neural Acute Assay for Average Number of Spikes in a Network Burst, Shafer Lab (AID 2284019)
Procedure, shortened: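 Rat primary cortical neurons on 48-well MEA at DIV 13 or 15, 37 C; compounds 0.03-40 uM, at least three wells each. 40-min baseline then 40-min exposure recording; percent change in mean spikes per network burst.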

[17] = CCTE_Shafer_MEA_acute_per_network_burst_spike_number_std: CCTE's Neural Acute Assay for Standard Deviation of Number of Spikes in a Network Burst, Shafer Lab (AID 2284020);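 note: fitted for decrease in spike-number SD versus DMSO so actives lower it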
Procedure, shortened: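 Rat primary cortical neurons on 48-well MEA (16 electrodes/well), treated DIV 13 or 15 at 0.03-40 uM, ≥3 wells per compound. 40 min recordings at 37 C before and after dosing; value is percent change in network-burst spike-number SD, negative direction vs DMSO.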

[18] = CCTE_Shafer_MEA_acute_per_network_burst_electrodes_number_mean: CCTE's Neural Acute Assay for Mean Number of Electrodes in a Network Burst, Shafer Lab (AID 2284021);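 note: curves fitted for decreases only so hits reduce electrodes per burst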
Procedure, shortened: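 Percent change from baseline was computed as mean electrode count per network burst, comparing 40 min recordings before and during compound (0.03-40 uM) exposure. Cultures were rat cortical neurons at DIV 13 or 15, recorded on MEAs at 37 C with an adaptive 8x rms threshold.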

[19] = CCTE_Shafer_MEA_acute_network_burst_percentage: CCTE's Neural Acute Assay for Percentage of Network Bursts, Shafer Lab (AID 2284022);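 note: curves fitted for loss so actives lower network burst percentage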
Procedure, shortened: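 Network burst percentage (spikes in network bursts divided by total spikes) recorded at 37 C over 40 min baseline and 40 min after compound, 0.03-40 uM, in rat cortical cultures at DIV 13 or 15. Analysed as percent change from baseline versus DMSO.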

[20] = CCTE_Shafer_MEA_acute_cross_correlation_HWHM: CCTE's Neural Acute Assay for Cross Correlation at Half Width at Half Maximum, Shafer Lab (AID 2284026);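 note: percent change per well from pre-dose baseline in spike cross-correlogram half width; hits are a decrease in cross-correlogram half width relative to DMSO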
Procedure, shortened: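 Per-well percent change in cross-correlogram half width at half maximum, derived from 40-min recordings before and after compound (0.03-40 uM) at 37 C. Cultures were rat cortical neurons, DIV 13 or 15, with adaptive spike detection at 8x rms.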

[21] = CCTE_Shafer_MEA_acute_synchrony_index: CCTE's Neural Acute Assay for Synchrony, Shafer Lab (AID 2284027);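 note: network synchrony index of spontaneous spiking in primary rat cortical neurons on MEAs; fitted for loss of signal so actives lower synchrony relative to DMSO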
Procedure, shortened: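 Primary rat cortical neurons on 16-electrode MEA wells were recorded 40 min at baseline (DIV 13 or 15) and 40 min after compound (0.03-40 uM) at 37 C. Synchrony index (0-1) expressed as percent change from baseline, versus DMSO.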

[22] = CCTE_Shafer_MEA_dev_firing_rate_mean: CCTE's Neural Network Formation Assay for Mean Firing Rate, Shafer Lab (AID 2284031)
Procedure, shortened: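 Primary rat cortical neurons on 48-well, 16-electrode MEAs (PEI-coated, laminin at plating), exposed from day 0 with compound renewed at DIV 5 and 9. Spikes recorded DIV 5, 7, 9, 12; well-mean firing rate collapsed to trapezoidal AUC, loss-of-signal vs DMSO.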

[23] = CCTE_Shafer_MEA_dev_per_burst_spike_percent: CCTE's Neural Network Formation Assay for Percent of Spikes in a Burst, Shafer Lab (AID 2284032);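 note: fitted as a decrease in burst spike percentage below DMSO baseline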
Procedure, shortened: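 Rat primary cortical neurons on 16-electrode MEA wells, dosed from plating day 0 for 12 days with renewal on DIV 5 and 9; spikes-in-bursts percentage averaged over bursting electrodes, collapsed as AUC across days 5, 7, 9, 12; loss direction versus DMSO.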

[24] = CCTE_Shafer_MEA_dev_active_electrodes_number: CCTE's Neural Network Formation Assay for Number of Active Electrodes, Shafer Lab (AID 2284040; active = hit-call score of the fitted dose curve at least 0.9, where 1 is the maximum;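 note: potency for loss of active electrodes versus DMSO so lower counts are hits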)
Procedure, shortened: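 Rat cortical primary cultures, 1.5 x 10^5 cells/well, PEI-coated MEA, laminin drop. Continuous exposure DIV 0–12; full media/compound change DIV 5, 9. Readout: electrodes with mean firing ≥5 spikes/min; AUC across days; loss vs DMSO.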

[25] = CCTE_Shafer_MEA_dev_burst_rate: CCTE's Neural Network Formation Assay for Burst Rate, Shafer Lab (AID 2284042)
Procedure, shortened: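 Rat primary cortical cultures on PEI/laminin MEA; compound from plating, re-dosed at DIV 5, 9 media change. Single-electrode bursts/recording length, well mean of active electrodes; AUC over DIV 5–12 recordings; loss-of-signal vs DMSO.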

[26] = CCTE_Shafer_MEA_dev_bursting_electrodes_number: CCTE's Neural Network Formation Assay for Number of Bursting Electrodes, Shafer Lab (AID 2284043; active = hit-call score of the fitted dose curve at least 0.9, where 1 is the maximum;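 note: potency is for loss of bursting electrodes relative to DMSO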)
Procedure, shortened: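 Primary rat cortical neurons plated on 16-electrode MEA wells, exposed from day 0 with compound renewed at DIV 5 and 9. Electrodes bursting ≥1 burst per 2 min counted on days 5, 7, 9 and 12; trapezoidal AUC across days, fitted for loss versus DMSO.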

[27] = CCTE_Shafer_MEA_dev_per_burst_interspike_interval: CCTE's Neural Network Formation Assay for Burst Interspike Interval, Shafer Lab (AID 2284044);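 note: mean spike spacing inside bursts as AUC over recordings on days 5 7 9 12; potency for a decrease of within-burst interspike interval below DMSO level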
Procedure, shortened: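 Mean interspike interval within single-electrode bursts, averaged over bursting electrodes, from rat cortical cultures on MEA plates recorded on days 5, 7, 9 and 12. Continuous compound exposure from plating; trapezoidal AUC fitted downward relative to DMSO.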

Measured: AC50

Sequence of Cellular tumor antigen p53 (Homo sapiens) (P04637 whole entry, looked up): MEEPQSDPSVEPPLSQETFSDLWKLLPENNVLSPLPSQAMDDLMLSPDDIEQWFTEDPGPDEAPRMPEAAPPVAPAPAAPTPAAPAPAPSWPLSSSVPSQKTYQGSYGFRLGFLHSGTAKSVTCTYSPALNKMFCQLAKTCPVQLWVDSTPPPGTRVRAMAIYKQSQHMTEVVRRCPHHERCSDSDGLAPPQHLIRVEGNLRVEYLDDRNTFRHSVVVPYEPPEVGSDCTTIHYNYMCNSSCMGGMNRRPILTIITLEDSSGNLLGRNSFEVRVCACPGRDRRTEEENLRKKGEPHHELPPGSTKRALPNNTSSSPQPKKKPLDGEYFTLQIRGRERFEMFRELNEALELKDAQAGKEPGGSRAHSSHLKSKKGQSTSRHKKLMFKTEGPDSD

CC1(C)[C@H](C=C(Cl)Cl)[C@@H]1C(=O)O[C@@H](C#N)c1cccc(Oc2ccccc2)c1
active: [12] 2.61 µM | [13] 1.12 µM | [14] 2.24 µM | [17] 0.682 µM | [18] 1.23 µM | [19] 2.98 µM | [20] 15 µM | [21] 1.39 µM | [23] 8.96 µM | [24] 15 µM | [26] 8.64 µM | [27] 4.06 µM
inactive: all other assays above
